Data as given in PubChem BioAssay AID1780 (National Center for Advancing Translational Sciences (NCATS), 2009).
Calls of active or inactive are those of the source. Calls come from the whole dose curve; as a rule, active = well fitted curve in the direction sought with a large enough effect; inactive = no such curve, though single readings can be large or run the other way.

Target: Pyruvate kinase PKM (Homo sapiens) (UniProt P14618)
Assay: Confirmation Concentration-Response Assay for Activators of Human Muscle isoform 1 Pyruvate Kinase
Details: purified hPK-M1, Kinase-Glo ATP luminescence, 1 h; series mostly up to 57.5 µM
From the text: Confirmatory assay NIH Chemical Genomics Center [NCGC] Matthew G. Vander Heiden, M.D., Ph.D. [Harvard Medical School, 77 Avenue Louis Pasteur, Boston, MA 02115] NCGC Assay Overview: Human pyruvate kinase […] (hPK-M1) enzyme was supplied as a highly purified (>95% pure) preparation from Harvard Medical School and assayed for its ability to generate ATP from ADP using phosphoenolpyruvate (PEP) as a substrate. ATP generation was detected in a coupled reaction by luciferase-mediated luminescence, an ATP-dependent process. Pyruvate kinase substrates, PEP and ADP, were present in the assay at Km and approximately 10-fold below Km respectively. The enzyme was assayed at an intermediate level of activity to screen for both inhibitors and activators.
NCGC Assay Protocol Summary for M1-isoform: Three uL of substrate mix (at r.t.) in assay buffer (50 mM Imidazole pH7.2, 50 mM KCl, 7 mM MgCl2, 0.01% Tween 20, 0.05% BSA) was dispensed into white solid bottom 1,536 well microtiter plates so that the final concentrations of substrates in the assay were 0.1 mM ADP and 0.5 mM PEP. 23 nL of compound were delivered by a pin tool and 1 uL of enzyme mix (final concentration of 1 nM) in assay buffer (4 degree Celsius) was added. Plates were incubated at room temperature for 1 hour. Two uL of detection mix (Kinase-Glo, Promega; at 4 degree Celsius protected from light) was added and luminescence read by a ViewLux (Perkin Elmer) at 1 second exposure/plate. Data were normalized to the uninhibited (row 31). Additionally, a no enzyme and 5-fold enzyme control was dispensed in row 32, split equally between the two conditions.

Sequence of Pyruvate kinase PKM (Homo sapiens) (P14618 whole entry, looked up, canonical isoform): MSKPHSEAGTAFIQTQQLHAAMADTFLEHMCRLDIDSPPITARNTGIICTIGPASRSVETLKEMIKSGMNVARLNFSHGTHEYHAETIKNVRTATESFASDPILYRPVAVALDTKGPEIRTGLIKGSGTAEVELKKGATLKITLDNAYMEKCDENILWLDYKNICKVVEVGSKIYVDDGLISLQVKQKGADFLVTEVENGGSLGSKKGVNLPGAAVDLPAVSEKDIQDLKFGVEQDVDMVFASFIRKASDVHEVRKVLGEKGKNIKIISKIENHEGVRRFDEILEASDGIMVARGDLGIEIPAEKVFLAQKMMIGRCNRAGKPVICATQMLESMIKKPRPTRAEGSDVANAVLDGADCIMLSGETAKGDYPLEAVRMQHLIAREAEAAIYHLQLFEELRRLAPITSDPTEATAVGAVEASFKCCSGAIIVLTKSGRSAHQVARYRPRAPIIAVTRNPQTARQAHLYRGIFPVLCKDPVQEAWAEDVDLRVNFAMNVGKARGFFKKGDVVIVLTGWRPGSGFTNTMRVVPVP

outcome, inactive:
Cc1cc2c(s1)c1cnn(Cc3c(F)cccc3F)c(=O)c1n2C, Cc1cc2c(s1)c1cnn(Cc3cccc(Cl)c3)c(=O)c1n2C, COc1cc2c(s1)c1cnn(Cc3ccccc3F)c(=O)c1n2C, O=S(=O)(c1ccc2c(c1)OCCO2)C1CCN(S(=O)(=O)c2c(F)cccc2F)CC1, COc1ccc(Cn2ncc3c4sc(C)cc4n(C)c3c2=O)cc1, Cc1nc2ccc(S(=O)(=O)N3CCN(S(=O)(=O)c4c(F)cccc4F)CC3)cc2s1, O=S(=O)(c1ccc2c(c1)OCCO2)N1CCN(S(=O)(=O)c2ccc3c(c2)OCCO3)CC1, Cc1cc2c(s1)c1cnn(Cc3ccc(C(F)(F)F)cc3)c(=O)c1n2C, Cc1cc2c(s1)c1cnn(Cc3c(F)c(F)cc(F)c3F)c(=O)c1n2C, Cn1c2cc([N+](=O)[O-])sc2c2cnn(Cc3ccccc3F)c(=O)c21, O=S(=O)(NCCCCNS(=O)(=O)c1c(F)cccc1F)c1ccc2c(c1)OCCO2, Cc1ccc(Cn2ncc3c4sc(C)cc4n(C)c3c2=O)cc1, O=S(=O)(NC1CCC(NS(=O)(=O)c2c(F)cccc2F)CC1)c1ccc2c(c1)OCCO2 (stereo not given), Cn1c2ccsc2c2cnn(Cc3ccccc3F)c(=O)c21, O=S(=O)(NCC1CN(S(=O)(=O)c2ccc3c(c2)OCCO3)C1)c1c(F)cccc1F, Cc1cc2c(s1)c1cnn(Cc3cccc(F)c3F)c(=O)c1n2C, COc1ccc(Cn2ncc3c4sc(C)cc4n(C)c3c2=O)cc1F, O=C(c1c(F)cccc1F)N1CCN(S(=O)(=O)c2ccc3c(c2)OCCO3)CC1, Cc1cc2c(s1)c1c(C)nn(Cc3ccccc3F)c(=O)c1n2C, Cn1ccc2cc(S(=O)(=O)N3CCN(S(=O)(=O)c4c(F)cccc4F)CC3)ccc21, Cc1cc2c(s1)c1cnn(Cc3cccc(F)c3)c(=O)c1n2C, O=C1CN(S(=O)(=O)c2ccc3c(c2)OCCO3)CCN1S(=O)(=O)c1c(F)cccc1F, O=C(CN1C(=O)N/C(=C\c2cccn2-c2cccc(C(=O)O)c2)C1=O)Nc1ccccc1F, O=S(=O)(c1ccc2ccccc2c1)N1CCN(S(=O)(=O)c2c(F)cccc2F)CC1, Cc1cc2c(s1)c1cnn(Cc3ccccc3F)c(=O)c1n2C(C)C, O=S(=O)(c1ccc2c(c1)OCCCO2)N1CCN(S(=O)(=O)c2c(F)cccc2F)CC1, O=S(=O)(NCCCCCNS(=O)(=O)c1c(F)cccc1F)c1ccc2c(c1)OCCO2, Cn1c2cc(S(C)=O)sc2c2cnn(Cc3ccccc3F)c(=O)c21 (stereo not given), Cc1cc2c(s1)c1cnn(Cc3ccc(Cl)cc3)c(=O)c1n2C, CC1(C)CCc2cc(S(=O)(=O)N3CCN(S(=O)(=O)c4c(F)cccc4F)CC3)ccc2O1, Cn1c2ccsc2c2ncn(Cc3ccccc3F)c(=O)c21, Cn1c2cc(B(O)O)sc2c2cnn(Cc3ccccc3F)c(=O)c21, Cc1cc2c(s1)c1cnn(Cc3ccc(C)c(F)c3F)c(=O)c1n2C, O=S(=O)(c1ccccc1)N1CCN(S(=O)(=O)c2ccc3c(c2)OCCO3)CC1, O=S(=O)(c1ccc2c(c1)OCCO2)N1CCN(S(=O)(=O)c2cccc[n+]2[O-])CC1, O=S(=O)(c1c(F)cccc1F)N1CCN(S(=O)(=O)c2c(F)cccc2F)CC1, O=S(=O)(c1ccc2c(c1)OCCO2)N1CCN(S(=O)(=O)c2ccccc2F)CC1, CN1CCOc2ccc(S(=O)(=O)N3CCN(S(=O)(=O)c4c(F)cccc4F)CC3)cc21, Cc1cc2c(s1)c1cnn(Cc3cc(C(F)(F)F)cc(Cl)c3F)c(=O)c1n2C, CSc1cc2c(s1)c1cnn(Cc3ccccc3F)c(=O)c1n2C
